This is part of a sample that, as a whole, favours compounds with a hit. Of some 83,000 tested, about 20% had one in any assay.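 For each line, cells grew in 96-well plates with the test compound present at a single concentration for 48 hours.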 The source made the active and inactive calls.

This test concerns SNB-19 CNS. In words: NCI-60 one-dose screen, 48 h (100 = growth as untreated, 0 = no growth, -100 = all killed). The conditions noted are these: 10 µM unless noted. The protocol:
Growth inhibition of the SNB-19 human tumor cell line is measured as a screen for anti-cancer activity. Cells are grown in 96 well plates and exposed to the test compound for 48 hours. Compounds are tested at a single concentration, which is 10^-5 M for most compounds. The reported endpoint is percent growth (GI% or GIPRCNT), where numbers from 0 - 100% represent growth inhibition, and numbers from -100% - 0 represent cell death. For example, a value of 40 represents 60% growth inhibition. A value of 0 means no net growth occurred over the course of the experiment. A value of -40 indicates 40% of cells at the beginning of the experiment died by the end of the experiment. A value of -100 means all cells are dead at the end of the experiment.
NCI-60 Human Tumor Cell Lines Screen was performed using the standard one-dose NCI protocol, which is described in more detail at https://dtp.cancer.gov/discovery_development/nci-60/default.htm.
Compounds with GIPRCNT values below 10 were considered active. Activity score was based on GIPRCNT using the following formula: […]
Score is 0 for GIPRCNT values of 100 or above, 50 for GIPRCNT values of 0, and 100 for GIPRCNT values of -100.
For the molecule `COc1ccc(Nc2ncc(C#N)c(NCCCNC(=O)C3CCC3)n2)cc1`, the growth is 68.9% (inactive). Turning to `COc1ccc2c(c1)C(C)Cc1c(ncnc1-n1cnc3cc(C)ccc31)N2C` (stereo not given), the growth was 33.5% (inactive). As to `COc1ccc(/C=C/C(c2cc(OC)c(OC)c(OC)c2)n2cncn2)cc1O` (stereo not given), the growth is 34.2% (inactive). Take `Cc1ccc(S(=O)(=O)OCC#CCOS(=O)(=O)c2ccc(C)cc2)cc1`: the growth is 70.1% (inactive). Regarding `c1ccc(-c2nc3ccccc3[nH]2)c(OCCCCCOc2ccccc2-c2nc3ccccc3[nH]2)c1`, the growth was 91.7% (inactive). On to `CCOC(=O)c1c(NC(=O)c2ccccc2)sc2c3c(ccc12)OCN(C)C3`, for which the growth is 8.15% (active). As to `Cc1ccc(-c2csc(NC(=O)CSc3nc(N)cc(N)n3)n2)cc1`, the growth was 64.2% (inactive). The figure for `COc1cc(/C=C2\C(=O)N(CCCOc3cc(O)c4c(=O)cc(-c5ccccc5)oc4c3)c3ccccc32)cc(OC)c1O` is 80.6% (inactive); for `CCCCCc1ccc(S(=O)(=O)Nc2ccc3nc(N)oc3c2)cc1` it is 66.3% (inactive); for `CCOc1ccc(NC(=O)Nc2ccc(OCC)cc2)cc1` it is 107% (inactive). Regarding `C=C(C)[C@@H]1CC[C@]2(COC3CCCCO3)CC[C@]3(C)[C@H](CC[C@@H]4[C@@]5(C)C=C(C=O)C(=O)C(C)(C)[C@@H]5CC[C@]43C)[C@@H]12` (stereo not given in full), the growth is -71.4% (active).

On to `C#Cc1cccc(NC(=O)C2CCCCN2C(=O)CCl)c1` (stereo not given), for which the growth was 20.1% [8.25 µM] (inactive). In the case of `O=C(CSc1nnnn1-c1ccccc1)Nc1ccc(Oc2ccccc2)cc1` it was 98.8% (inactive); in that of `O=C(NCc1ccc(Cn2c(=O)sn(-c3ccccc3)c2=O)cc1)OCc1ccc2cccc(O)c2n1`, 44.7% (inactive); in that of `COC12C=C/C(=C(/C(=O)OCc3cncnc3)C(=O)CCCCCCCCC3(OC)C=C/C(=C(/C(=O)OCc4cncnc4)C(=O)CCCCCCCC1)O3)O2`, 10.9% (inactive). In the case of `CC(C)C1C2=C(NCCN1C(=O)c1ccncc1)C(C)(C)N(Cc1ccccc1)C2=O` (stereo not given) it was 101% (inactive). In the case of `COc1ccc(/C=C(\C(=O)NCc2cccnc2)S(=O)(=O)c2ccccc2)cc1OC`, the growth is 38.4% (inactive). In the case of `CC(C)(Sc1cc(C(C)(C)C)c(O)c(C(C)(C)C)c1)Sc1cc(C(C)(C)C)c(OC(=O)CCC(=O)O)c(C(C)(C)C)c1`, the growth is 47.4% (inactive). `CCCCCc1ccc(S(=O)(=O)Nc2cc(-c3csc(NC(C)=O)n3)ccc2N2CCN(C)CC2)cc1`: the growth is 74.6% (inactive). As to `OC1(c2ccccc2)c2ccccc2N(c2ccccc2)c2ccc(Cl)cc21` (stereo not given), the growth was -91.6% (active). With `CC1=C2[C@@H](CC1)[C@]1(C)O[C@@](C3CCNCC3)(C[C@H]1OC(=O)CO)[C@H]2OC(=O)/C=C/c1ccccc1`, the growth was 90.6% (inactive). Take `O=c1ccc2ccc(OCCN3CCCCC3)cc2o1`: the growth is 104% (inactive).

Regarding `COc1ccc(C(c2cc(OC)c(OC)c(OC)c2)N2CCCCC2)cc1` (stereo not given), the growth is 30.4% (inactive). With `CC1(C)CC[C@]23CC[C@]4(C)[C@H](CC[C@@H]5[C@@]6(C)C/C(=C/O)C(=O)C(C)(C)[C@@H]6CC[C@]54C)[C@H]2[C@H]1OC3`, the growth is 98% (inactive). `Cc1[nH]c(C(=O)Nc2ccccc2OC2CCN(CCN3CCOCC3)CC2)c(Cl)c1Cl`: the growth was 107% (inactive). `Cc1cn(C)cn1`: the growth was 107% (inactive). The figure for `C/C=C1/CN(CCCCC)CC[C@H]1C(=O)c1cc2ccccc2[nH]1` is 96.7% (inactive); for `CC(C)CCC[C@@H](C)[C@H]1CC[C@H]2[C@@H]3CC=C4c5sc(Nc6cc(C(F)(F)F)cc(C(F)(F)F)c6)nc5CC[C@]4(C)[C@H]3CC[C@]12C` it is 98.6% (inactive); for `O=C(c1ccc(Br)cc1)C(Br)C(c1ccc(Cl)cc1)C(c1ccccc1)[N+](=O)[O-]` (stereo not given) it is 93.9% (inactive). In the case of `c1ccc2cc(Cn3cc(CSc4nc5ccccc5s4)nn3)ccc2c1`, the growth is 93.3% (inactive). In the case of `N=C(N)c1ccc(OCCSCCOc2ccc(C(=N)N)cc2)cc1`, the growth was 56.7% (inactive). As to `Cc1ccc(Cc2cnc(NC(=O)/C=C/c3ccc(C)o3)s2)cc1`, the growth is 56.4% (inactive).

For the molecule `CCN1C(=O)N(c2ccccc2)C2NC(=S)N(/N=C/C=C/c3ccccc3OC)C21` (stereo not given), the growth was 32.7% (inactive). For `O=C(Nc1ccc(Nc2ccncc2)cc1)c1ccc(Nc2ccnc3ccc([N+](=O)[O-])cc23)cc1`, the growth was 117% (inactive). The figure for `CC(C)(C)c1ccc(S(=O)(=O)Oc2ccc(-c3sc4cc(OS(=O)(=O)c5ccc(C(C)(C)C)cc5)ccc4c3C(=O)c3ccc(OCCN4CCCCC4)cc3)cc2)cc1` is 97.6% (inactive). On to `Cn1cc(-c2csc(-c3cn(CCCN4CCOCC4)c4ccc(F)cc34)n2)c2cccnc21`, for which the growth is 77.1% (inactive). In the case of `CC(=O)Nc1sc2c(c1-c1nc3ccccc3s1)CNC2` it was 26.8% (inactive); in that of `Cc1cc(NCCCNc2ccnc3cc(Cl)ccc23)nc(Nc2ccc(C(=O)N3CCCCC3)cc2)n1`, 25.6% (inactive); in that of `C[C@H]1[C@H](C)CC[C@]2(C(=O)NCCNCCN)CC[C@]3(C)C(=CC[C@@H]4[C@@]5(C)CCC(=O)C(C)(C)[C@@H]5CC[C@]43C)[C@H]12`, 71.6% (inactive).

Turning to `O=C(NC1CCC(Br)CC1)C1CCCC(S(=O)(=O)NC2CCCCC2)C1` (stereo not given), the growth was 26.8% [25 µM] (inactive).

For the origin of these results see PubChem BioAssay (NCI).
